Results as given in PubChem BioAssay (EPA / NIEHS).
Results filed as inconclusive are left out. Calls of active or inactive are those of the source. The calls were made as follows, unless noted: active = hit-call score of the fitted dose curve at least 0.9, where 1 is the maximum; inactive = score below 0.9.

How the values were obtained:
[1] = molecular target: Paired box protein Pax-6 (Homo sapiens) (UniProt P26367); assay: ATG_Pax6_CIS: Attagene CIS-FACTORIAL HepG2 Assay for human Paired Box 6 (PAX6) (AID 2282956); conditions: HepG2 CIS-FACTORIAL PAX6 reporter transcription, RNA readout; actives raise or lower the signal
Procedure, shortened: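 Fluorescent RT-PCR products separated by capillary electrophoresis report PAX6-linked promoter mRNA in HepG2 cells 24 h post-dose. Curves fitted bidirectionally, DMSO as negative control.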

[2] = ATG_PXRE_CIS: Attagene CIS-FACTORIAL HepG2 Assay for human Pregnane X Receptor Element (PXRE) (AID 2282957); conditions: HepG2 Attagene CIS-FACTORIAL PXRE reporter, mRNA; actives raise or lower the signal
Procedure, shortened: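 Endogenous transcription factor activity in HepG2 was gauged through induction of reporter mRNA driven by a cis-regulating promoter element, sampled 24 h post-treatment. Activity was fitted in both directions against DMSO negative control.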

[3] = ATG_PPRE_CIS: Attagene CIS-FACTORIAL HepG2 Assay for human Peroxisome Proliferator-activated Response Element (PPRE) (AID 2282958); conditions: HepG2 PPRE cis-element reporter, Attagene transcription factor profiling; actives raise or lower the signal
Procedure, shortened: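 After human HepG2 hepatoma cells were transiently transfected with cis-promoter reporter constructs, they were exposed to test chemicals for 24 hours. Reporter RNA was then reverse-transcribed, PCR-amplified, FAM-labeled, HpaI-digested and quantified by capillary electrophoresis.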

[4] = ATG_RORE_CIS: Attagene CIS-FACTORIAL HepG2 Assay for human RAR-related Orphan Receptor Element (RORE) (AID 2282959); conditions: HepG2 Attagene cis-factorial RORE reporter, mRNA; actives raise or lower the signal
Procedure, shortened: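 Measured here: transcript induction of a cis-regulated reporter in HepG2 cells transiently transfected via FuGene 6. After 24 h, RNA was processed by RT-PCR and fluorescent capillary electrophoresis; DMSO defined baseline activity.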

[5] = molecular target: Transcription factor Sp1 (Homo sapiens) (UniProt P08047); assay: ATG_Sp1_CIS: Attagene CIS-FACTORIAL HepG2 Assay for human Specificity Protein 1 (Sp1) (AID 2282961); conditions: HepG2 Sp1 cis-reporter transcription, actives raise or lower the signal
Procedure, shortened: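 After transient transfection of HepG2 cells with cis-promoter reporter units and 24 h chemical treatment, reporter transcripts were quantified by RT-PCR and capillary electrophoresis fluorescence. Gain- and loss-of-signal fitted against DMSO.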

[6] = ATG_SREBP_CIS: Attagene CIS-FACTORIAL HepG2 Assay for human Sterol Regulatory Element Binding (SREBP) (AID 2282962); conditions: HepG2 Attagene cis-factorial SREBP reporter, mRNA; actives raise or lower the signal
Procedure, shortened: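 Endogenous factor activity is measured in HepG2 through multiplexed reporter units under cis-element control. Following a 24 h incubation, reporter transcripts are reverse-transcribed, PCR-amplified and sized by capillary electrophoresis; activity is fitted in both directions relative to DMSO.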

[7] = molecular target: Signal transducer and activator of transcription 3 (Homo sapiens) (UniProt P40763); assay: ATG_STAT3_CIS: Attagene CIS-FACTORIAL HepG2 Assay for human Signal Transducer and Activator of Transcription 3 (STAT3) (AID 2282963); conditions: HepG2, Attagene cis-factorial STAT3 reporter transcription; actives raise or lower the signal
Procedure, shortened: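 Fluorescence intensity of 6-FAM-labelled reporter fragments, separated by capillary electrophoresis after RT-PCR, gave the signal. Cells were HepG2 transfected with cis-element reporter units and treated 24 h; fitting was bidirectional relative to DMSO.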

[8] = ATG_TA_CIS: Attagene CIS-FACTORIAL HepG2 Assay for human TA Basal Promoter (AID 2282964); conditions: HepG2 Attagene CIS-factorial TA basal promoter reporter; actives raise or lower the signal
Procedure, shortened: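 HepG2 cells transiently transfected with multiplexed cis-promoter reporter units, dosed 24 h. Reporter mRNA measured by RT-PCR, 6-FAM labelling, HpaI digestion and capillary electrophoresis; bidirectional fit versus DMSO baseline, serving as background control.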

[9] = ATG_TCF_b_cat_CIS: Attagene CIS-FACTORIAL HepG2 Assay for human T-Cell-Factor with beta-catenin (TCF/b-cat) (AID 2282965); conditions: HepG2 TCF/beta-catenin cis-reporter transcription, actives raise or lower the signal
Procedure, shortened: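 Cells of the HepG2 line carry transiently transfected reporter units whose promoters respond to endogenous factors. Twenty-four hours post-dosing, reporter mRNA induction is measured by fluorescent RT-PCR and capillary electrophoresis, with DMSO as baseline.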

[10] = ATG_TAL_CIS: Attagene CIS-FACTORIAL HepG2 Assay for human TAL Basal Promoter (AID 2282966); conditions: HepG2 Attagene cis-factorial TAL promoter reporter; actives raise or lower the signal;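 also: background control endpoint measuring basal TAL promoter reporter mRNA not a specific factor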
Procedure, shortened: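 Endogenous transcription-factor activity is sensed in HepG2 cells through transfected cis-promoter reporter constructs. After 24 h dosing, reporter transcripts are quantified by RT-PCR and capillary electrophoresis. Gain or loss of signal is fitted relative to DMSO.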

[11] = ATG_TGFb_CIS: Attagene CIS-FACTORIAL HepG2 Assay for human Transforming Growth Factor (TGF) (AID 2282967); conditions: HepG2 Attagene CIS TGFb reporter, mRNA transcription; actives raise or lower the signal
Procedure, shortened: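 HepG2 cells transiently transfected with cis-promoter-driven multiplexed reporter units; 24 h compound exposure. Reporter mRNA measured by RT-PCR, 6-FAM labeling, HpaI digestion and capillary electrophoresis; bidirectional fit versus DMSO baseline.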

[12] = ATG_VDRE_CIS: Attagene CIS-FACTORIAL HepG2 Assay for human Vitamin D Receptor Element (VDRE) (AID 2282968); conditions: HepG2 VDRE cis-reporter transcription, actives raise or lower the signal
Procedure, shortened: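 Compounds were applied for 24 h to HepG2 cells transfected with promoter-regulated reporter units. Total RNA was reverse-transcribed, and reporter amplicons were fluorescently labelled and sized by capillary electrophoresis.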

[13] = molecular target: X-box-binding protein 1 (Homo sapiens) (UniProt P17861); assay: ATG_Xbp1_CIS: Attagene CIS-FACTORIAL HepG2 Assay for human X-box Binding Protein 1 (XBP1) (AID 2282972); conditions: HepG2 XBP1 cis-element reporter, Attagene multiplex; actives raise or lower the signal
Procedure, shortened: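 Multiplexed cis-reporter readout in transfected HepG2 liver cells. Exposure lasted 24 hours. Activity in either direction was fitted against DMSO as negative control and baseline.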

[14] = molecular target: Estrogen-related receptor gamma (Homo sapiens) (UniProt P62508); assay: ATG_ERRg_TRANS: Attagene TRANS-FACTORIAL HepG2 Assay for human Estrogen-Related Receptor gamma (ERRg) (AID 2282977; active = hit-call score of the fitted dose curve at least 0.9, where 1 is the maximum;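 also: hits increase reporter signal over DMSO so potencies reflect activators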); conditions: HepG2 Attagene TRANS reporter, ERRg transactivation
Procedure, shortened: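 Induction of reporter transcripts through a chimeric NR-Gal4 protein is quantified in transfected human HepG2 liver cells after 24 h chemical exposure, using RT-PCR with capillary electrophoresis detection and DMSO as baseline.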

[15] = ATG_Sox_CIS: Attagene CIS-FACTORIAL HepG2 Assay for human SRY-box transcription factor (SOX) (AID 2282960); conditions: HepG2 Attagene cis-factorial SOX reporter, mRNA; actives raise or lower the signal
Procedure, shortened: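 Using transiently transfected HepG2 cells, reporter transcription driven by cis elements was assessed 24 h after dosing. Signal was fluorescence of capillary-separated RT-PCR products, with DMSO defining baseline activity.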

[16] = molecular target: Nuclear receptor subfamily 1 group I member 3 (Homo sapiens) (UniProt Q14994); assay: ATG_CAR_TRANS: Attagene TRANS-FACTORIAL HepG2 Assay for human Constitutive Androstane Receptor (CAR) (AID 2282969; active = hit-call score of the fitted dose curve at least 0.9, where 1 is the maximum;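 also: activators raise reporter mRNA above DMSO so AC50 marks induction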); conditions: HepG2 Attagene TRANS-FACTORIAL CAR reporter
Procedure, shortened: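 Transiently transfected HepG2, multiplex TRANS reporters (CAR-Gal4 chimera driving GAL4-UAS reporter). 24 h dosing. Readout: reporter transcript by RT-PCR + capillary electrophoresis, fluorescence intensity; positive direction vs DMSO.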

[17] = molecular target: Estrogen receptor (Homo sapiens) (UniProt P03372); assay: ATG_ERa_TRANS: Attagene TRANS-FACTORIAL HepG2 Assay for human Estrogen Receptor alpha (ERa) (AID 2282970; active = hit-call score of the fitted dose curve at least 0.9, where 1 is the maximum); conditions: HepG2 Attagene TRANS ERa GAL4 reporter, mRNA
Procedure, shortened: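 Transfected HepG2 cells carrying GAL4-UAS-driven reporter units were dosed for 24 hours. Total RNA was reverse-transcribed, reporter sequences PCR-amplified, FAM-labelled, HpaI-digested and resolved by capillary electrophoresis. Increases over DMSO control defined activity.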

[18] = ATG_GAL4_TRANS: Attagene TRANS-FACTORIAL HepG2 Assay for GAL4 (Internal Marker) (AID 2282976; active = hit-call score of the fitted dose curve at least 0.9, where 1 is the maximum); conditions: HepG2 Attagene TRANS GAL4 internal marker reporter
Procedure, shortened: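 Fluorescence from capillary electrophoresis of labelled RT-PCR products quantifies reporter mRNA induction after 24 h dosing of HepG2 cells carrying transfected GAL4-UAS reporter transcription units. Vehicle DMSO serves as baseline.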

[19] = ATG_M_19_TRANS: Attagene TRANS-FACTORIAL HepG2 Assay for M19 Transcription Factor (Internal Marker) (AID 2282974; active = hit-call score of the fitted dose curve at least 0.9, where 1 is the maximum); conditions: HepG2 Attagene TRANS-FACTORIAL M19 internal marker reporter
Procedure, shortened: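 Gain-of-signal in reporter mRNA, relative to DMSO, was scored from capillary electrophoresis fluorescence. HepG2 cells carried transiently transfected multiple reporter transcription units and were incubated with test chemicals for 24 h.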

Measured: AC50

Sequence of Estrogen receptor (Homo sapiens) (P03372 whole entry, looked up, the tested form may be a part): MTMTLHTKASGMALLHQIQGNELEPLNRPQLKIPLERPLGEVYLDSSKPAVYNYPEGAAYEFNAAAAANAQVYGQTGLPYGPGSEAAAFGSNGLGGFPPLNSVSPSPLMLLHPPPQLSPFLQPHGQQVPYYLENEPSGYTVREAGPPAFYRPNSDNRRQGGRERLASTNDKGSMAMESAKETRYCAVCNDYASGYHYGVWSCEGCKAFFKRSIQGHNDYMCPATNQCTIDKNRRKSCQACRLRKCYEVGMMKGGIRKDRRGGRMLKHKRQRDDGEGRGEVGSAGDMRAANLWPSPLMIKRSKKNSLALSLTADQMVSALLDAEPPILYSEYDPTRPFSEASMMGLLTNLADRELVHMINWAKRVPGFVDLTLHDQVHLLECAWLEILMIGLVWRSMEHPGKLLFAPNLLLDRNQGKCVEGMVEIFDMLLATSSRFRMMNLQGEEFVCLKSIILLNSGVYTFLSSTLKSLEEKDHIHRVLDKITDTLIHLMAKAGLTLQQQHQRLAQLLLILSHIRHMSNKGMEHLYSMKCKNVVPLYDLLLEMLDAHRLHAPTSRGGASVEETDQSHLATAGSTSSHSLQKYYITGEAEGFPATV
Sequence of X-box-binding protein 1 (Homo sapiens) (P17861 whole entry, looked up): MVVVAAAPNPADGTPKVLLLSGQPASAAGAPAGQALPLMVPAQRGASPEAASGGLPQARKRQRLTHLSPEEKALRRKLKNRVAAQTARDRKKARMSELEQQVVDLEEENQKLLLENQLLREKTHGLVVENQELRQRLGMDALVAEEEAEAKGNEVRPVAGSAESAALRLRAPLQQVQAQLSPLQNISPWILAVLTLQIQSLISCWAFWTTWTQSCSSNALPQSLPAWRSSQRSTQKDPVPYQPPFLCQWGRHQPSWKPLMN
Sequence of Paired box protein Pax-6 (Homo sapiens) (P26367 whole entry, looked up): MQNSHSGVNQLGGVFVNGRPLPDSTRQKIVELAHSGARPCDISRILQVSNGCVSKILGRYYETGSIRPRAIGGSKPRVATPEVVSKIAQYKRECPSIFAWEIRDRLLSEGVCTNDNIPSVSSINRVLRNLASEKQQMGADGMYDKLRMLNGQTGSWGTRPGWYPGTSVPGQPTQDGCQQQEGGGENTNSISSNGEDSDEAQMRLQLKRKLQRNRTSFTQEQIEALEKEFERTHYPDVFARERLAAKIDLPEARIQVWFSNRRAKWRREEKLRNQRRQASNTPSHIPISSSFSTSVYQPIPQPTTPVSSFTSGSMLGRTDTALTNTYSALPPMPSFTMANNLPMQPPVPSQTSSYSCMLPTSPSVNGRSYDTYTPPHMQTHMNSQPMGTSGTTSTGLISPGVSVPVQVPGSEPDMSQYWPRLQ
Sequence of Signal transducer and activator of transcription 3 (Homo sapiens) (P40763 whole entry, looked up, the tested form may be a part): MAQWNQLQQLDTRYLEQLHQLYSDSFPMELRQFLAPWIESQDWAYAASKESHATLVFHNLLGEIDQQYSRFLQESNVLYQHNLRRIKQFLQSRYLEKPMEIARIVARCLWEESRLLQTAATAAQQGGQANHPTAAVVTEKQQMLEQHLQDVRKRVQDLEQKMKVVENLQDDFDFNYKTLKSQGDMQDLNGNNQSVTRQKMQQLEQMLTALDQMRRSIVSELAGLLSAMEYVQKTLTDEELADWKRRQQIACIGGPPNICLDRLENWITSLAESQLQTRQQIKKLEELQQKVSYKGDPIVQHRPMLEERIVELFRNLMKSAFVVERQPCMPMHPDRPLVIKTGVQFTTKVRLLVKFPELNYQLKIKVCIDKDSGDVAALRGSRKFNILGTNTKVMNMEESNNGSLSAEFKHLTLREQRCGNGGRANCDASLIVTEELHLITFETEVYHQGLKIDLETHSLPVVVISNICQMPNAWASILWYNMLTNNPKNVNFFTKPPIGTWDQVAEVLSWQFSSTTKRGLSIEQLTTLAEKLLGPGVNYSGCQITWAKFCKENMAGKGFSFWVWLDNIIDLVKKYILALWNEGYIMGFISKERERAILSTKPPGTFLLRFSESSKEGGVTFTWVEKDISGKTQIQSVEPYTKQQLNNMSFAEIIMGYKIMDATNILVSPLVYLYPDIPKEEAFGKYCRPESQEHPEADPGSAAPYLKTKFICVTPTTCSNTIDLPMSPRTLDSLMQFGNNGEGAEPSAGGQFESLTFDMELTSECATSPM
Sequence of Nuclear receptor subfamily 1 group I member 3 (Homo sapiens) (Q14994 whole entry, looked up, the tested form may be a part): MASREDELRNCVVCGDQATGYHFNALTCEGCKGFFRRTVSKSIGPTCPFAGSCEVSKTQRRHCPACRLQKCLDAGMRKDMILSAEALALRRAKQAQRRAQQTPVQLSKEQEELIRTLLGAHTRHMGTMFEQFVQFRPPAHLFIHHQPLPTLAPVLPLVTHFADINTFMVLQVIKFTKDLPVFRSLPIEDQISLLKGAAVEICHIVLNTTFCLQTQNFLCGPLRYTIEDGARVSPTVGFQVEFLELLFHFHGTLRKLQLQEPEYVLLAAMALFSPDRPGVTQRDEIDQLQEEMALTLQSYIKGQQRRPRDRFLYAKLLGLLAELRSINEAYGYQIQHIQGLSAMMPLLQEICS
Sequence of Transcription factor Sp1 (Homo sapiens) (P08047 whole entry, looked up): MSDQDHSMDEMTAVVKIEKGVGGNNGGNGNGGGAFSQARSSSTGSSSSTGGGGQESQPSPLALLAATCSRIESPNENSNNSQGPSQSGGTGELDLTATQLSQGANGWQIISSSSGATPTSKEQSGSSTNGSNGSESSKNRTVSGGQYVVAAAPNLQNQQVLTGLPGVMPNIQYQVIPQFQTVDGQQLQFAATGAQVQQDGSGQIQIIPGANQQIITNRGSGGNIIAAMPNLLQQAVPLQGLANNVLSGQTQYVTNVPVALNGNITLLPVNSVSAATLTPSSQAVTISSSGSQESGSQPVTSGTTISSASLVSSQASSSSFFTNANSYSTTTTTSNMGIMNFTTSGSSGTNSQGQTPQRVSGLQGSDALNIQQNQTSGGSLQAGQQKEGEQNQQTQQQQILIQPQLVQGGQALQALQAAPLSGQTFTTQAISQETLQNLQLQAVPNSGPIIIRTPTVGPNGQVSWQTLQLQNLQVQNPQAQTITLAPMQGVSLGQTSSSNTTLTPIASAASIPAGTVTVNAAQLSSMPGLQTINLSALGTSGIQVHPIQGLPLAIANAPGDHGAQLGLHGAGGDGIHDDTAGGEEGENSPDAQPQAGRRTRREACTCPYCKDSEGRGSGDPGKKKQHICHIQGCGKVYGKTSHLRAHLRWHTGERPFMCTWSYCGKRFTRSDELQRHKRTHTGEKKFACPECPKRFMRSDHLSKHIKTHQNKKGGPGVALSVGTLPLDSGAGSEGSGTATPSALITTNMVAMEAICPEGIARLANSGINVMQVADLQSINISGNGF
Sequence of Estrogen-related receptor gamma (Homo sapiens) (P62508 whole entry, looked up, the tested form may be a part): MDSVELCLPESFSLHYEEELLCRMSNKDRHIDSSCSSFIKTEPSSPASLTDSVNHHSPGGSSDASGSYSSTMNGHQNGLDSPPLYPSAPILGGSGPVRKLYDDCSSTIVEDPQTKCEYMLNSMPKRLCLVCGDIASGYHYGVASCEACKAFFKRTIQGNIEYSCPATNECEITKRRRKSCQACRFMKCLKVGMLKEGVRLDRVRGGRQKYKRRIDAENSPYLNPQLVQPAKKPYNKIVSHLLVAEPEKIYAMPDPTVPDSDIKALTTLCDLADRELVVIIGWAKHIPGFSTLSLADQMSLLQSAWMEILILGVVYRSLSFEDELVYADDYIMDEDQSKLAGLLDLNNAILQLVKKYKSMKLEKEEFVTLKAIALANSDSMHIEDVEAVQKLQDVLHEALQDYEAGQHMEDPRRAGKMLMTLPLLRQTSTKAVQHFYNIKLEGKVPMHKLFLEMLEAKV

N#Cc1ccccc1
not listed: [15] | [16] | [17] | [18] | [19]
inactive: all other assays above

CN(C)CCCN
not listed: [4] | [8] | [14] | [18] | [19]
inactive: all other assays above

O=C1CCc2ccccc2O1
not listed: [4] | [14] | [16] | [17] | [19]
inactive: all other assays above

Cc1ccc(C(=O)c2cc(O)c(O)c([N+](=O)[O-])c2)cc1
active: [2] 27.5 µM | [3] 21.8 µM
not listed: [5] | [7] | [14] | [16] | [17] | [18] | [19]
inactive: all other assays above

O=c1oc(=O)c2cc3c(=O)oc(=O)c3cc12
not listed: [8] | [15] | [16] | [17] | [19]
inactive: all other assays above

CC(C)[C@@H]1CC[C@@H](C)CC1=O
not listed: [3] | [12] | [14] | [15] | [16] | [17] | [18]
inactive: all other assays above

COC(=O)c1ccc(C)cc1
active: [2] 11.1 µM
not listed: [3] | [5] | [14] | [18] | [19]
inactive: all other assays above

O=S(=O)(O)c1ccc(O)c2ncccc12
not listed: [3] | [4] | [14] | [16] | [18] | [19]
inactive: all other assays above

Sc1nc(S)nc(S)n1
not listed: [3] | [8] | [10] | [14] | [16] | [17] | [19]
inactive: all other assays above

C=C(C)C(=O)Nc1ccc(Cl)c(Cl)c1
active: [2] 10.2 µM | [4] 27.2 µM | [12] 20.6 µM
not listed: [3] | [7] | [10] | [14]
inactive: all other assays above
